Rows were chosen to be rich in hits. Some 1.6% of all compounds tested hit in one or more screens of this group.
STAT3 blocker: IL-6 driven STAT3 reporter inhibitors, primary screen, U3A cells, luciferase, luminescence, MLSCN library; hit rate 0.89% among 190,000; IL-6 STAT3-luciferase reporter; host cell line lacks STAT1; AID 862, 2007; inhibition, % at 5.5 µM;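 active = inhibition above the mean inhibition across all screened compounds plus 3 SD, cut at about 44% in these data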
Platelet DG rel: inhibitors of platelet dense granule secretion, primary screen, cell-based, MLPCN, human platelets | human platelet-rich plasma, SFLLRN dense granule ATP release, luminescence | inhibition, %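 (compounds screened at 7.5 µM in platelet-rich plasma)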 | hit rate 0.22% among 300,000 | AID 1663, 2009;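 active = mean replicate score, as percent of positive control, at or above 50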
C8 TRAIL sens: viability loss with TRAIL in NB7+C8 cells, primary screen, TRAIL sensitizer project, cell-based, ATPlite luminescence; AID 624354, 2012; hit rate 1% among 360,000; inhibition (viability loss, TRAIL sensitization), % at 10 µM;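 active = compounds causing at least 50% loss of cell viability in the single-dose screen, relative to plate controls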
STAT1 inh: STAT1 signaling inhibitors, primary screen, cell-based, HTS, luciferase reporter; inhibition, % at 5.5 µM; AID 920, 2007; hit rate 0.35% among 200,000; NIH 3T3 STAT1-luciferase reporter, IFN-gamma, luminescence;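 active = inhibition above a set limit, the mean inhibition across all tested compounds plus 3 SD, cut at about 34% in these data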
PPC-1+TRAIL kill: compounds killing PPC-1 cancer cells with TRAIL present, primary screen, TRAIL potentiator project, ATPLite luminescence, uHTS. PPC-1 cells + TRAIL, ATPLite viability luminescence. cell killing (% activity), % at 4 µM or 5 µM. hit rate 0.41% among 220,000. AID 1443, 2008;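 active = cell killing above 50% in the first pass at 4 µM, then a duplicate retest at 5 µM averaging 50% or more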
PPC-1 tox: cytotoxicity in PPC-1 cells, confirmation, cytotoxicity control for TRAIL apoptosis potentiator project, cell-based, ATP content luminescence | PPC-1 viability, ATPlite luminescence, overnight | hit rate 50% among 1,200 | shares compounds with PPC-1+TRAIL kill | cytotoxicity, % at 5 µM;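 active = reconfirmed compounds whose average cytotoxicity reaches 50% or more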
Large screens that a line does not name were inactive (follow-up assays come after a bar, where shown).

Cc1nn(C)c(C(=O)NNC(=O)NC2CCCCC2)c1Cl	none (no result: STAT3 blocker, STAT1 inh, PPC-1+TRAIL kill)
CCCCCn1c(=O)[nH]c2cc(C(=O)NCc3ccc4c(c3)OCO4)ccc2c1=O	none
CCOC(=O)c1cnc2c(-c3ccccc3)cnn2c1N	C8 TRAIL sens 66.0, PPC-1+TRAIL kill 52.5 | PPC-1 tox 55.1
CCC(=O)NC(c1cccs1)c1ccc2cccnc2c1O (centres undefined)	none | PPC-1 tox inactive
O=C(Nc1cccc(S(=O)(=O)C(F)F)c1)c1ccc(S(=O)(=O)N2CCOCC2)cc1	none | PPC-1 tox inactive
O=C(Nc1ccccc1C(=O)N/N=C/c1ccncc1)c1ccccc1	STAT3 blocker 67, Platelet DG rel inconclusive, C8 TRAIL sens 89, STAT1 inh 54, PPC-1+TRAIL kill 80 | PPC-1 tox 82
CCCCNC(=O)c1nc(-c2cnc(C)cn2)oc1-c1ccc(Cl)cc1	none (no result: STAT3 blocker, Platelet DG rel, STAT1 inh, PPC-1+TRAIL kill)
COc1ccccc1-[n+]1c(C)cc(/C=C2\Sc3ccccc3N2C)cc1C	C8 TRAIL sens 84, PPC-1+TRAIL kill 82 (no result: STAT3 blocker, STAT1 inh) | PPC-1 tox 82
O=C(NCc1cccs1)C1C(=O)Nc2ccccc2C(=O)N1Cc1ccccc1 (centres undefined)	none (no result: STAT3 blocker, Platelet DG rel, STAT1 inh, PPC-1+TRAIL kill)
Cc1ccccc1N(CC(=O)O)S(C)(=O)=O	none
Cc1ccc(NN2C(=O)C=C(c3ccc(Cl)cc3)C2=O)cc1	Platelet DG rel 57 | PPC-1 tox inactive
CS(=O)(=O)c1ccc(C(=O)OCC(=O)NC23CC4CC(CC(C4)C2)C3)cc1[N+](=O)[O-]	none | PPC-1 tox inactive
Cn1cc(CC(=O)N2CCN(c3ccccc3F)CC2)c2ccccc21	none
CCCCc1ccc(-c2ccc(Br)cc2)nc1	none
O=C(/C=C\Nc1ccccc1Br)c1ccc2c(c1)OCO2	STAT3 blocker 87, C8 TRAIL sens 91, STAT1 inh 82, PPC-1+TRAIL kill 93 | PPC-1 tox 94
COC(=O)c1ccc(COc2ccc(C)cc2[N+](=O)[O-])o1	none (no result: STAT3 blocker, STAT1 inh) | PPC-1 tox inactive
CCCCOCCCNC(=O)C[C@@H]1C[C@@]2(C(=O)OC)CC(C)(C)CC=C2N(Cc2ccccc2)C1=O	none (no result: STAT3 blocker, Platelet DG rel, STAT1 inh, PPC-1+TRAIL kill)
O=C(Nc1nc2cc3c(cc2s1)OCO3)c1ccco1	C8 TRAIL sens 75.3, PPC-1+TRAIL kill 68.5 (no result: STAT3 blocker, STAT1 inh) | PPC-1 tox 71.6
CCc1ccn2cc(-c3cc(-c4ccccc4)no3)nc2c1	C8 TRAIL sens 90, PPC-1+TRAIL kill 81 (no result: STAT3 blocker, STAT1 inh) | PPC-1 tox 80
Cc1ccc(C)c(NS(=O)(=O)c2cc(C(N)=O)ccc2C)c1	none | PPC-1 tox inactive
COc1ccc(C(=O)N/C(=C/c2cccs2)c2nc3ccccc3[nH]2)cc1OC	none
Cc1ccn2cc(-c3ccc(Br)cc3)nc2c1	C8 TRAIL sens 86.2, PPC-1+TRAIL kill 82.2 (no result: STAT3 blocker, STAT1 inh) | PPC-1 tox 82.8
Brc1cccc(-c2nc3ccc(Br)cn3c2Cc2ccccc2)c1	none (no result: STAT3 blocker, Platelet DG rel, STAT1 inh, PPC-1+TRAIL kill)
Cc1ccc(Cn2ccc(NC(=O)c3nn(C)cc3[N+](=O)[O-])n2)cc1	none
COc1ccc(C2NCCc3c2[nH]c2ccccc32)cc1COc1ccc(F)cc1 (centres undefined)	none
Cc1cc(/C=C2/C(=O)NN(c3ccccc3)C2=O)c(C)n1-c1cccc(O)c1	C8 TRAIL sens 85, PPC-1+TRAIL kill 81 | PPC-1 tox 83
Cc1nc2cc(-c3ccccc3)sc2c(=O)n1N	STAT3 blocker 98.6, Platelet DG rel 89.7, C8 TRAIL sens 75.7, STAT1 inh 86.2, PPC-1+TRAIL kill 65.3 | PPC-1 tox 63.7
Cc1ccc(C2C(C#N)=C(N)Oc3cc4c(cc32)OCO4)cc1 (centres undefined)	none
Cc1cccc(C)c1NC(=O)C(c1ccccc1)N1CCC(c2ccccc2)CC1 (centres undefined)	none (no result: STAT3 blocker, Platelet DG rel, STAT1 inh, PPC-1+TRAIL kill)
CCc1ccccc1N(CC(=O)O)S(C)(=O)=O	none | PPC-1 tox inactive
C/C(=N\Nc1cccc2cccnc12)c1ccc[nH]1	none | PPC-1 tox inactive
COc1cccc2[nH]c3c(N4CCN(Cc5ccc6c(c5)OCO6)CC4)ncnc3c12	none (no result: C8 TRAIL sens)
CCN1C(=O)C2(C(C#N)=C(N)Oc3cc(C)oc(=O)c32)c2ccccc21 (centres undefined)	none | PPC-1 tox inactive
Cc1cccc(NS(=O)(=O)c2cc(C(=O)N3CCc4ccccc4C3)ccc2Cl)c1C	none | PPC-1 tox inactive
COc1ccc(C(=O)Nc2cccc(OC(=O)c3ccc(C)c(C)c3)c2)cc1	none | PPC-1 tox inactive
O=C(NCc1ccc(F)cc1)c1cc(C2CCCN(S(=O)(=O)c3ccccc3)C2)on1 (centres undefined)	none (no result: STAT3 blocker, Platelet DG rel, STAT1 inh, PPC-1+TRAIL kill)
COc1ccc(N2CCN(c3nc(=S)n(-c4ccccc4)c(C)c3C(C)=O)CC2)cc1	none | PPC-1 tox inactive
CC(C)N(C)C1CCN(C(=O)Nc2ccc(Cl)c(Cl)c2)CC1	none | PPC-1 tox inactive
COC(=O)c1ccc(NC(=O)c2ccc3c(c2)OCO3)cc1	none
COc1ccccc1NC(=O)CSc1nnc(-c2ccc(C)cc2)o1	none | PPC-1 tox 53.3
O=C(CSc1nnc(-c2ccc(O)cc2)o1)Nc1ccc2c(c1)OCCO2	PPC-1+TRAIL kill 65.3 | PPC-1 tox 66.0
CC(C)Cc1cc(C(=O)Nc2cccc(O)c2)no1	C8 TRAIL sens 64, PPC-1+TRAIL kill 63 (no result: STAT3 blocker, STAT1 inh) | PPC-1 tox 61
Fc1ccc(Cn2c(-c3cscn3)nc3ccccc32)c(Cl)c1	none | PPC-1 tox inactive
CN(c1cccc(NC(=O)c2ccc(C(C)(C)C)cc2)c1)S(C)(=O)=O	C8 TRAIL sens 73 | PPC-1 tox 53
CC(C)Cc1cc(C(=O)Nc2ccc(Br)cc2)no1	none (no result: STAT3 blocker, STAT1 inh)
COc1ccccc1-c1nnc(NC(=O)CSc2nncn2C)s1	C8 TRAIL sens 83.4, PPC-1+TRAIL kill 76.8 | PPC-1 tox 68.4
Nc1nc(CCl)nc(Nc2ccc3ccccc3c2)n1	C8 TRAIL sens 95, PPC-1+TRAIL kill 96 (no result: STAT3 blocker, STAT1 inh) | PPC-1 tox 95
CC(C)(C)C1=C(C#N)C(c2cc3c(cc2Br)OCO3)C(C#N)=C(N)O1 (centres undefined)	none (no result: STAT3 blocker, STAT1 inh) | PPC-1 tox inactive
O=C(N/N=C/c1cccnc1)c1cc(-c2ccccc2)nc2ccccc12	none (no result: STAT3 blocker, STAT1 inh, PPC-1+TRAIL kill)
O=C(Nc1cccc(-c2nc3ccccc3s2)c1)c1cc(-n2cnnc2)ccc1Cl	none
CC1CCc2nc(NC(=O)c3ccco3)sc2C1 (centres undefined)	STAT3 blocker 97.1, C8 TRAIL sens 84.0, STAT1 inh 42.5, PPC-1+TRAIL kill 79.9 | PPC-1 tox 76.8
O=C(c1ccco1)N1CCN(c2nc(C3CC3)nc3c2nnn3Cc2ccccc2Cl)CC1	none | PPC-1 tox inactive
COc1ccc(C(=O)Nc2cccc(OC(=O)c3ccco3)c2)cc1	none (no result: STAT3 blocker, STAT1 inh, PPC-1+TRAIL kill)
Cc1onc(-c2ccccc2)c1-c1ccnc(N)n1	none (no result: STAT3 blocker, STAT1 inh)
Cc1c(NC(=O)c2cc(-n3cnnc3)ccc2Cl)cccc1-c1nc2ccccc2s1	C8 TRAIL sens 78, PPC-1+TRAIL kill 61 | PPC-1 tox 58
